Test results as given in the supplement of paper PMC6555819.

Key:
Test in all cases: PBM binding z-score (relative to random genomic background probes); higher = stronger binding; sequences stand for … in GC…GCGATTGACAGCGTAGAATGAAGG
[1] = tested on: FXR:RXRa (NR concentration 270 nM, RXRa partner concentration 90 nM)
Summary of the method: (§1)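 Random background probes are the reference for binding z-scores. These scores derive from regression-normalized fluorescence on custom Agilent 4×180K protein-binding microarrays incubated 1 h with ligand-free nuclear receptor dimers. Binding was detected with antibodies against each partner (one per run).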

[2] = tested on: LXRa:RXRa (NR concentration 270 nM, RXRa partner concentration 90 nM)
Summary of the method: as §1

[3] = tested on: LXRa homodimer (NR concentration 270 nM)
Summary of the method: as §1

[4] = tested on: LXRb:RXRa (NR concentration 270 nM, RXRa partner concentration 90 nM)
Summary of the method: as §1

[5] = tested on: LXRb homodimer (NR concentration 270 nM)
Summary of the method: as §1

[6] = tested on: PPARa:RXRa (NR concentration 270 nM, RXRa partner concentration 90 nM)
Summary of the method: as §1

[7] = tested on: PPARg:RXRa (NR concentration 180 nM, RXRa partner concentration 90 nM)
Summary of the method: as §1

[8] = tested on: PPARg:RXRa 270nM:90nM, anti-RXR (NR concentration 270 nM, RXRa partner concentration 90 nM)
Summary of the method: as §1

[9] = tested on: PPARg:RXRa 30nM:10nM, anti-RXR (NR concentration 30 nM, RXRa partner concentration 10 nM)
Summary of the method: as §1

[10] = tested on: PPARg:RXRa 90nM:30nM, anti-RXR (NR concentration 90 nM, RXRa partner concentration 30 nM)
Summary of the method: as §1

Row | Sequence | PBM binding z-score [1] | PBM binding z-score [2] | PBM binding z-score [3] | PBM binding z-score [4] | PBM binding z-score [5] | PBM binding z-score [6] | PBM binding z-score [7] | PBM binding z-score [8] | PBM binding z-score [9] | PBM binding z-score [10]
1 | CCTACTGGGGCAAGGTTACCATAACGCACAGCCA | 0.343 | 0.654 | -0.167 | 0.621 | -0.484 | 2.59 | 4.74 | 4.44 | 2.15 | 4.29
2 | TCTGCTAGGTCAACGATGGTTAGCTAATCTGCTA | 3.1 | 2.08 | -0.301 | 1.46 | -0.085 | 3.09 | 2.34 | 3.09 | 1.82 | 2.54
3 | CGTCAAAGTGCAACTAAGGTAACGTAAAGCACGC | 0.888 | 0.803 | -0.122 | 0.5 | -0.623 | 1.29 | 0.842 | 0.685 | 0.0299 | 0.977
4 | CTACCAAGGTGAACAAGGTCGTGGATTACTATTC | 1.7 | 1.56 | -0.154 | 1.73 | -0.448 | 2.96 | 1.5 | 1.61 | 0.053 | 0.918
5 | TTACCAAGGTGAAATGTCGTTGATGCACGCCTTG | 0.891 | 0.622 | -0.432 | 0.388 | -0.436 | 2.35 | 2.41 | 3.4 | 1.94 | 3.36
6 | ACTCGGAGGACAAAGGTCAGACCTACGCCAGTGA | 4.44 | 4.05 | 2.02 | 3.64 | 0.528 | 4.93 | 7.6 | 6.95 | 4.94 | 6.85
7 | CCTTACGGCTCAAGGTTATAGCACGGGTGGTACG | 0.272 | 0.347 | 0.117 | 0.126 | -0.259 | 0.445 | 0.607 | 0.552 | 0.388 | 0.076
8 | ATCGAAAGGTCGTGAGGTGAGCATACAGAAAGGC | 4.88 | 3.62 | -0.0763 | 2.89 | 0.368 | 4.84 | 3.58 | 4.56 | 1.29 | 2.96
9 | ACTATTAGTTGAGACGCGGGCAACCGATAGGTTG | -0.0666 | -0.0998 | -0.325 | -0.488 | 0.193 | -0.624 | 0.371 | -0.414 | -0.25 | -0.167
10 | GCTGCTAGGTGAACTGATGGTCAGCTAAAGCTCG | -0.0942 | -0.291 | -0.843 | -0.328 | -1.56 | 1.27 | 0.329 | 0.967 | -0.226 | 0.635
11 | GCTACAGGGTCAAGGCCAGAGTACGCGTATTGAT | 6.86 | 3.95 | -0.363 | 3.53 | -0.375 | 5.71 | 5.03 | 4.94 | 1.93 | 3.59
12 | GGAACGAGGGCAAGTTCATAGCAGAGTTTGATGG | 2.59 | 1.97 | 0.721 | 1.46 | -0.0122 | 2.95 | 2.11 | 2.35 | 0.471 | 1.57
13 | CGTCCAAGGTCAGAGAGGGCAGTGAATGCCGAGT | 5.26 | 3.77 | 0.447 | 2.71 | -0.0412 | 4.26 | 2.13 | 2.88 | 0.148 | 1.46
14 | ATCTCTAGGTAAGACTCAGTTGAGTGAAGAACGC | 0.19 | 0.256 | -0.143 | 0.303 | 0.234 | -0.0553 | 0.0512 | 0.121 | -0.116 | -0.195
15 | CCTATTAGTTGACCATAAGGGCAGCCGAAGCTCG | 0.542 | -0.0359 | 0.036 | 0.218 | 0.392 | 0.0636 | 0.126 | 0.442 | -0.292 | -0.0917
16 | CCGACTGGGGCAGAAAGGGTACCATACCATCCGG | -0.642 | -0.505 | -0.574 | -0.581 | -1.48 | 0.209 | 0.831 | 0.193 | -0.692 | 0.0495
17 | CATCCAAGGTCAATGCTAGGTCAGTGAAAGCATT | 6.67 | 5.98 | 4.36 | 4.42 | 1.77 | 5.06 | 4.32 | 4.66 | 1.44 | 3.53
18 | GCTAGCAGGCCATTTGGCTCACTCAATGACGGGC | -0.798 | -0.75 | -0.83 | -1.31 | -1.31 | -0.645 | 0.277 | -0.576 | -0.918 | -0.656
19 | TCGGGTAGGTTAGTCGGGGCATTCAGCCAACATA | 0.578 | 0.368 | 0.422 | 1.38 | 0.98 | 1.01 | -0.189 | 0.977 | 1.92 | 1.22
20 | TCTAGCAGGCCAGGGGGTCACTCAAGAGGTACGG | 3.31 | 3.16 | 0.394 | 5.14 | 4.6 | 4.64 | 2.95 | 4.66 | 3.29 | 4.43
21 | CGAACTAGGTCATTGTCAGGACAGTGAATAGTAA | 3.91 | 3.08 | 0.611 | 1.99 | 0.0511 | 4.67 | 7.44 | 6.43 | 4.07 | 5.88
22 | AGAATGAGGTTATACGTAGATCAGCGAAGAAAGT | 1.93 | 1.66 | -0.0526 | 1.22 | -0.284 | 3.27 | 1.91 | 1.88 | 0.445 | 1.21
23 | AGTCAACGTTCACTAGGTAACGTAAGATTCAGCT | -0.243 | -0.0638 | -0.401 | -0.00739 | 0.00206 | 0.525 | 0.874 | 0.511 | 0.121 | 0.475
24 | ATCTCTCGGTAAAGTTCAGTGAAAGATCGATAGA | 1.03 | 1.46 | 1.39 | 1.3 | 1.34 | 1.6 | 1.08 | 2.68 | 1.12 | 2.32
25 | TCTCGGAGGACACGAAGGTCAGAGTTTTCCAGAG | 1.18 | 0.932 | 0.497 | 1.22 | -0.785 | 1.81 | 0.436 | 1.67 | 2.25 | 1.87
